About 100 (0.2%) of roughly 62,000 compounds were called active. No stated cut-off is given here; in the data, active means inhibition above about 20%; inactive means the rest. For the sample, actives were picked, then their nearest neighbours and some compounds at random.
Target: DNA-directed RNA polymerase subunit beta (Escherichia coli (strain K12)) (UniProt P0A8V2)
Assay: bacterial RNA polymerase transcription inhibition – biochemical (AID 559);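 further: 0% = enzyme without compound and 100% = no enzyme blank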
Conditions: E. coli RNA polymerase, fluorescence transcription assay; stronger effect = higher value;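 tested at 10 µM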

DNA-directed RNA polymerase subunit beta (Escherichia coli (strain K12)), sequence (P0A8V2 whole entry, looked up): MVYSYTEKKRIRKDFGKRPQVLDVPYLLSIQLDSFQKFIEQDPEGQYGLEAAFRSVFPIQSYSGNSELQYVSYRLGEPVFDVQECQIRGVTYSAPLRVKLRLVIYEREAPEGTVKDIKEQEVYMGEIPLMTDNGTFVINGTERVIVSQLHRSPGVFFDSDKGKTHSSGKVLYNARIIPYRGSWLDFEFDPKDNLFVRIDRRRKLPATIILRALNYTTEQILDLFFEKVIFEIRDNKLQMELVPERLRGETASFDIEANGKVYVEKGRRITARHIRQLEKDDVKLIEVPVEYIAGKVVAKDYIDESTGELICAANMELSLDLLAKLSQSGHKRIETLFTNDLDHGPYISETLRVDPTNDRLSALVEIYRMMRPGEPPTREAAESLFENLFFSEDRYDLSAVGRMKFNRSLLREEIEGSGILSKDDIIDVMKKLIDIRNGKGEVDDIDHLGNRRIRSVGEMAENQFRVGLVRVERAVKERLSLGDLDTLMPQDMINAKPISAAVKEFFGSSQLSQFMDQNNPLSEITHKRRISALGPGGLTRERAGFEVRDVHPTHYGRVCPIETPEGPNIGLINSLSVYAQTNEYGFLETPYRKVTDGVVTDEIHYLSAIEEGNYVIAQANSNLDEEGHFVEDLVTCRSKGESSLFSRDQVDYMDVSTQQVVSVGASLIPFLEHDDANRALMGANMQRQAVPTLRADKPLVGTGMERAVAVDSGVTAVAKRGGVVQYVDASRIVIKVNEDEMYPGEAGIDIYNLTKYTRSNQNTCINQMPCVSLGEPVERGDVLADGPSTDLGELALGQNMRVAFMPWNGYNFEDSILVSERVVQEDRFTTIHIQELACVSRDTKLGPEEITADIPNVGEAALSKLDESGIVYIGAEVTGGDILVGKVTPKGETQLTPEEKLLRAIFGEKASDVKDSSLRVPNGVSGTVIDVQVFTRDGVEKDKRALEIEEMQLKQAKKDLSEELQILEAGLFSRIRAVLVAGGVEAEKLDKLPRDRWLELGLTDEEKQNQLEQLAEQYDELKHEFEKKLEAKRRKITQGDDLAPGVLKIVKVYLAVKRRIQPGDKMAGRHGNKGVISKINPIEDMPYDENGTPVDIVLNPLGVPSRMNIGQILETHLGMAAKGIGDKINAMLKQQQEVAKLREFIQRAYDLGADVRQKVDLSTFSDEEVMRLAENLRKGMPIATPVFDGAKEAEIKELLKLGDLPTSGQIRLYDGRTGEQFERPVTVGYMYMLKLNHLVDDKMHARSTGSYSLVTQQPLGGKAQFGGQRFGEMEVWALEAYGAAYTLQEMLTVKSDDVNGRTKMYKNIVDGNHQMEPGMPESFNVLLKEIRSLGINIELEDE

| Structure (SMILES) | inhibition |
| --- | --- |
| CCCS(=O)(=O)Nc1c(C(=O)O)[nH]c2ccccc12 | 8.57% (inactive) |
| O=C(CSc1n[nH]c(-c2cccnc2)n1)Nc1ccnc2ccccc12 | 11.1% (inactive) |
| Cc1ccccc1CN1CCN(CC(=O)NCc2ccccn2)C1=O | -3.92% (inactive) |
| O=C1CSC(=O)N1CCOCCN1C(=O)CSC1=O | 8.19% (inactive) |
| Clc1ccc(C2CC(c3cccs3)n3ncnc3N2)cc1Cl (stereo unspecified) | 3.31% (inactive) |
| CC(C)OC(=O)CN1C(=O)c2ccccc2C1=O | 8.17% (inactive) |
| CCCCOC(=O)NCN1C(=O)C2C3C=CC(C3)C2C1=O (stereo unspecified) | 0.68% (inactive) |
| CC(=O)Nc1cccc2c1[n+]([O-])c(C)c(C)[n+]2[O-] | -3.37% (inactive) |
| Fc1ccccc1OCCCCn1cncn1 | 2.62% (inactive) |
| Cc1ccsc1C(=O)OCC(=O)c1cc2ccccc2o1 | 8.68% (inactive) |
| CC(=O)Nc1ccc(S(=O)(=O)N2CCN(C3CCCCCCC3)CC2)cc1 | 4.11% (inactive) |
| Cc1ccc(C)c2[nH]c(=O)c(CCNC(=O)CC(C)C)cc12 | 6.91% (inactive) |
| COc1cc(OC)cc(-c2nc3nc(C)c(CCC(=O)NCc4ccco4)c(C)n3n2)c1 | 0.61% (inactive) |
| Cc1nnc(SCC(=O)N2CCc3ccccc32)n1-c1ccccc1 | 5.59% (inactive) |
| Cc1nn(C)c(C)c1S(=O)(=O)N1CCc2ccccc21 | 27.2% (active) |
| CC(C)NS(=O)(=O)c1ccc(NC(=O)c2cccnc2)cc1 | 4.79% (inactive) |
| CCOc1cc(-c2nc3cc(C)ccn3c2NCC2CCCO2)ccc1O (stereo unspecified) | 6.06% (inactive) |
| CCOc1ccc(NC(=O)CCC(=O)n2nc(C)cc2C)cc1 | 7.47% (inactive) |
| O=C(CCCN1C(=O)CCC1=O)Nc1ccc(Cl)c(C(F)(F)F)c1 | -1.3% (inactive) |
| CCS(=O)(=O)n1nc(-c2ccc(OC)cc2)nc1SC | 5.44% (inactive) |
| CCOCCCNS(=O)(=O)Cc1ccccc1 | 8.39% (inactive) |
| O=C(Nc1ccccc1F)c1cc(S(=O)(=O)N2CCCCC2)cs1 | -4.61% (inactive) |
| COc1c(C)cccc1C(=O)Nc1cc(Cl)ccc1N1CCOCC1 | 5.92% (inactive) |
| NS(=O)(=O)c1cc2c(cc1Cl)NC(C(Cl)Cl)NS2(=O)=O (stereo unspecified) | 8.21% (inactive) |

| Structure (SMILES) | inhibition |
| --- | --- |
| CCCn1c(SCC(=O)Nc2c(C)cccc2C)nnc1C(C)C | -6.26% (inactive) |
| COc1cc(C2C3C(=O)N(c4ccccc4)C(=O)C3ON2c2ccccc2)ccc1O (stereo unspecified) | 6.83% (inactive) |
| CC(C(=O)N1CCOCC1)N1c2cccc3cccc(c23)S1(=O)=O (stereo unspecified) | 8.72% (inactive) |
| CCOCC(=O)Nc1cc(OC)c(Cl)cc1OC | 5.42% (inactive) |
| CCc1cccc2c3c([nH]c12)C(CC)(CC(=O)O)OCC3 (stereo unspecified) | 8.22% (inactive) |
| Cc1cc(NC(=O)CSc2nnc(-c3ccc(Cl)s3)o2)no1 | 2.94% (inactive) |
| COC(=O)c1ccc(C2CC(=O)Nc3cc(OC)c(OC)cc32)cc1 (stereo unspecified) | 3.45% (inactive) |
| O=C(Nc1cc(N2CCOCC2)ncn1)NC1(C(F)(F)F)Oc2ccc(Cl)cc2O1 (stereo unspecified) | 35.4% (active) |
| Cc1cc(C)nc(NC(=O)Nc2ccccc2C(F)(F)F)n1 | 3.47% (inactive) |
| Cc1ccc(S(=O)(=O)N2CCN(C(=O)CCC(=O)NC3CCCc4ccccc43)CC2)cc1 (stereo unspecified) | 8.3% (inactive) |
| O=C(O)C1OC(C(=O)O)C2C1C(F)(F)C2(F)F (stereo unspecified) | 3.61% (inactive) |
| CCn1c(SCC(=O)Nc2cccc(F)c2)nnc1-c1cc2cc(Br)ccc2o1 | 9.56% (inactive) |
| COc1ccc(-n2nnc3c(=O)n(CC(=O)OCc4ccccc4)cnc32)cc1 | 1.78% (inactive) |
| c1ccc(-n2ncc3c(N4CCCC4)ncnc32)cc1 | 10.9% (inactive) |
| CC1CCCN(c2ccc(C(=O)NCCc3ccccc3)cn2)C1 (stereo unspecified) | 9.14% (inactive) |
| Cc1ccc(C(=O)CSc2nc3ccccc3c(=O)n2N)o1 | 4.54% (inactive) |
| Cc1ccc(S(=O)(=O)N2C3C=CC(C3)C2C(=O)O)cc1 (stereo unspecified) | 8.4% (inactive) |
| CCOc1ccc(NC(=O)CC2NCCNC2=O)cc1 (stereo unspecified) | 10.3% (inactive) |
| O=C(CNS(=O)(=O)c1cccc(C(F)(F)F)c1)Nc1ccccc1F | 12.6% (inactive) |
| CCC(C)(C(=O)NC1CCCC1)N(C(=O)CNC(C)=O)c1ccc(C)cc1 (stereo unspecified) | 2.29% (inactive) |
| Cc1cc(Nc2ccc(Br)cc2F)n2ncnc2n1 | -2.75% (inactive) |
| Cc1ccccc1C(=O)Nc1cccc(-c2nnc(SCC(=O)O)n2C)c1 | 12.2% (inactive) |
| C=C(Br)CN1CCN(CC(=C)Br)CC1 | 5.48% (inactive) |
| CN1C(=O)c2ccc(NC(=O)c3c(F)c(F)c(F)c(F)c3F)cc2C1=O | 11.6% (inactive) |

| Structure (SMILES) | inhibition |
| --- | --- |
| CCC(C)(NC(=O)c1ccccn1)C(=O)NC1CCCCC1 (stereo unspecified) | 24.2% (active) |
| CCN1C(=O)/C(=C2/Sc3ccccc3N2CCCS(=O)(=O)O)SC1=S | 14% (inactive) |
| CCc1c(C)c2c(C)[nH]nc2oc1=O | 6.94% (inactive) |
| COc1cccc(N2CCN(C(=O)C3CCCN(S(=O)(=O)c4cnc[nH]4)C3)CC2)c1 (stereo unspecified) | 6.57% (inactive) |
| Cc1oc(-c2ccccc2F)nc1CS(=O)(=O)CC(=O)NCCCN(C)C1CCCCC1 | 4.54% (inactive) |
| Cc1cc(C)n(C(=O)c2ccc(S(=O)(=O)N3CCCC3)cc2)n1 | -6.35% (inactive) |
| O=C(Nc1ccon1)c1sc2ccccc2c1Cl | -7.58% (inactive) |
| O=C(CN1C(=O)C2C3C=CC(C3)C2C1=O)NCC1COc2ccccc2O1 (stereo unspecified) | -8.67% (inactive) |
| COCCCNC(=O)c1ccc(CNS(=O)(=O)c2ccc(NC(C)=O)cc2)cc1 | -9.1% (inactive) |
| COc1ccc(N2CCN(C(=O)CSc3ncnc4c3cnn4-c3ccc(OC)cc3)CC2)cc1 | 3.59% (inactive) |
| CCN(CC)c1ccc(C(=O)OCC(=O)c2ccco2)cc1 | 4.69% (inactive) |
| Cn1c(=O)n(C)c(=O)n(CC(=O)N2CCCCC2)c1=O | 5.37% (inactive) |
| CC1CC(C)CN(CC(=O)Nc2ccc(S(N)(=O)=O)cc2)C1 (stereo unspecified) | 4.05% (inactive) |
| Cc1cccc(N2C(=O)SC(N(CC(=O)O)c3cccc(C)c3)C2=O)c1 (stereo unspecified) | 6.1% (inactive) |
| O=C(NCc1cccs1)C1CCN(S(=O)(=O)c2ccc3c(c2)OCCO3)CC1 | 7.85% (inactive) |
| O=CN1CCN(C2CC(=O)N(c3ccc4c(c3)OCO4)C2=O)CC1 (stereo unspecified) | -2.9% (inactive) |
| CCC(C(=O)N1CCOCC1)n1c(C(=O)OC)cc2occc21 (stereo unspecified) | -1.1% (inactive) |
| O=C1CC(c2ccccc2)C(=O)N1c1cccc(O)c1 (stereo unspecified) | 4.1% (inactive) |
| CC(C)(C)c1cc(CN2CCN(CCC#N)CC2)cc(C(C)(C)C)c1O | 2.69% (inactive) |
| COc1cccc(C(CC(=O)NCCN2CCOCC2)NS(=O)(=O)c2ccc(C)cc2)c1OC (stereo unspecified) | 4.2% (inactive) |
| CCCNS(=O)(=O)c1ccc2c(c1)CCCN2C(C)=O | 5.31% (inactive) |
| CN(CC(=O)NC1CCCCC1)S(=O)(=O)c1cccc2cccnc12 | 1.4% (inactive) |
| Nc1nnnn1/N=C/c1cccs1 | 0.8% (inactive) |
| CC(=O)OCc1cc2cc(C)ccc2[nH]c1=O | 8.56% (inactive) |

| Structure (SMILES) | inhibition |
| --- | --- |
| CC(=O)C1C(c2ccc(Cl)cc2)NC(=O)NC1(O)C(F)(F)F (stereo unspecified) | 5.59% (inactive) |
| Cc1ccc(-c2ccc(=O)n(CC(=O)NCCCN3CCCCC3)n2)cc1 | 5.27% (inactive) |
| CN1CCN(CCCNC(=O)c2cc3c(=O)oc4ccccc4c3s2)CC1 | 7.32% (inactive) |
| CN(C)/C=C1/C(=O)Nc2ccccc21 | 12.9% (inactive) |
| CC(=O)OCc1cc(=O)n(C)c(=O)n1C | -0.42% (inactive) |
| NC(=O)C1CCN(C(=O)c2ccc(C(F)(F)F)cc2)CC1 | 2.29% (inactive) |
| COc1ccccc1C(=O)N1CCNC(=O)C1CC(=O)Nc1ccc(Cl)cc1 (stereo unspecified) | 7.25% (inactive) |
| CC(C)(C)NC(=O)NC(=O)COC(=O)Cn1c(C(F)(F)F)nc2ccccc21 | -0.99% (inactive) |
| CCCCOc1ccc(NC(=O)CSCC(=O)OCC)cc1 | 20.6% (active) |
| C=CCn1c(COc2cccc3cccnc23)nnc1SCC(=O)OC | 2.75% (inactive) |
| CCCOc1ccc(C2C(C(=O)c3ccc(C)o3)=C(O)C(=O)N2CCCn2ccnc2)cc1 (stereo unspecified) | 5.52% (inactive) |
| O=C(Nc1nc2cc3c(cc2s1)OCCO3)c1cccc(S(=O)(=O)N2CCOCC2)c1 | -1.12% (inactive) |
| O=C(Cn1nc(C(F)(F)F)c2c1CCC2)NCc1ccc(F)cc1 | -0.7% (inactive) |
| CC1CCN(Cc2nc3c(c(=O)n(C)c(=O)n3C)n2Cc2cccc3ccccc23)CC1 | 11.8% (inactive) |
| O=c1c2ccccc2oc2nc3n(c(=O)c12)CCCS3 | 4.21% (inactive) |
| Cn1c(=O)cc(OCCCC(=O)N2CCN(Cc3ccc4c(c3)OCO4)CC2)c2ccccc21 | 14.1% (inactive) |
| Cc1ccc(NC(=O)CN(C)S(=O)(=O)c2cnc[nH]2)cc1C | 6.13% (inactive) |
| Cn1cccc1C(=O)NC(=O)COC(=O)Cc1coc2ccc3ccccc3c12 | 4.62% (inactive) |
| c1ccc(CCc2nc(-c3ccncc3)no2)cc1 | 8.17% (inactive) |
| O=C1c2oc3ccc(Br)cc3c(=O)c2C(c2cccc(F)c2)N1CCO (stereo unspecified) | 2.5% (inactive) |
| O=C(Nc1cccc(Cl)c1)OCc1ccccn1 | 5.59% (inactive) |
| CC(=O)c1cccc(NC(=O)N2CCCC2C(=O)NCCC(C)C)c1 (stereo unspecified) | 6.83% (inactive) |
| CCOC(=O)NC(C(F)(F)F)(C(F)(F)F)P(=O)(c1ccccc1)c1ccccc1 | 12.5% (inactive) |
| CC(=O)c1nc(N2C(=O)C3CC=C(C)CC3C2=O)sc1C (stereo unspecified) | 8.57% (inactive) |
